Laboratory results as given in PubChem BioAssay.
Calls of active or inactive are those of the source. Unless noted, the rule behind the calls is not given here.

Legend:
[1] = test system: Wnt5a (protein binding on small-molecule microarray); assay: Wnt5a binders on small-molecule microarray, primary screen, biophysical, 635/667 nm fluorescence (AID 1142); details: 635 nm fluorescence, higher = more signal;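 note: fluorescence read at 667 nm with signal to noise per printed feature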
[2] = cell viability in Huh7 cells, primary screen, cytotoxicity control for HCV replication inhibitor project, CellTiter-Glo luminescence, basal, 48 h (AID 1143); details: Huh7 HCV replicon, higher = more signal, called active from +8 up or from −8 down;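 note: Huh7 hepatoma cells carrying a hepatitis C replication reporter with no stimulus; test concentration not given here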
[3] = P. aeruginosa biofilm formation inhibitors, primary screen, PAO1 strain, BacTiter-Glo luminescence, LB-PBS (AID 1144); details: 12 h, higher = more signal
[4] = CREB reporter modulators without forskolin, primary screen, cell-based, PC12, CRE-LacZ reporter, unstimulated (AID 1145); details: no forskolin, luminescence, 4.5 h, higher = more signal, called active from +8 up or from −8 down
[5] = CREB reporter modulators under forskolin, primary screen, cell-based, PC12, CRE-LacZ reporter, forskolin-stimulated (AID 1146); details: luminescence, 4.5 h, higher = more signal, called active from +8 up or from −8 down;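 note: PC12 cells with 6xCRE LacZ reporter stimulated by forskolin 10 µM; beta-galactosidase reporter signal reflecting CREB driven transcription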
[6] = target: Streptavidin (Streptomyces avidinii) (UniProt P22629); assay: streptavidin binders on small-molecule microarray, primary screen, artefact control for SMM compound annotation, biophysical, 635/667 nm fluorescence (AID 1147); details: streptavidin binding, higher = more signal;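 note: signal reflects streptavidin binding to arrayed compounds as a control protein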
[7] = small-molecule binders of probe aInhba, primary screen, biochemical, small-molecule microarray, 635/667 nm fluorescence (AID 1148); details: higher = more signal;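 note: score merges 667nm spot fluorescence with signal-to-noise for antibody binding to printed compounds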
[8] = target: Torsin-1A (Homo sapiens) (UniProt O14656); assay: torsin A binders from cell lysate, primary screen, small-molecule microarray, wild-type, 635/667 nm (AID 1149); details: COS7 hTOR1A-WT lysate, 635 nm fluorescence, higher = more signal
[9] = target: Torsin-1A (Homo sapiens) (UniProt O14656); assay: small-molecule binders of mutant TOR1A in lysate, primary screen, cell lysate, small-molecule microarray, COS7 lysate, 635/667 nm fluorescence (AID 1150); details: COS7 hTOR1A mutant lysate, 635 nm fluorescence, higher = more signal;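 note: score pools 667 nm emission and signal to noise measuring lysate protein binding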
[10] = test system: Sonic hedgehog protein (Shh); assay: small-molecule binders of Shh protein, primary screen, biochemical, small-molecule microarray, 635/667 nm fluorescence (AID 1151); details: small-molecule microarray binding, 635 nm fluorescence; higher = more signal;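 note: Shh protein binding to compounds spotted on small-molecule microarray slides; score combines spot fluorescence intensity with signal-to-noise across triplicate slides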

Sequence of Torsin-1A (Homo sapiens) (O14656 whole entry, looked up): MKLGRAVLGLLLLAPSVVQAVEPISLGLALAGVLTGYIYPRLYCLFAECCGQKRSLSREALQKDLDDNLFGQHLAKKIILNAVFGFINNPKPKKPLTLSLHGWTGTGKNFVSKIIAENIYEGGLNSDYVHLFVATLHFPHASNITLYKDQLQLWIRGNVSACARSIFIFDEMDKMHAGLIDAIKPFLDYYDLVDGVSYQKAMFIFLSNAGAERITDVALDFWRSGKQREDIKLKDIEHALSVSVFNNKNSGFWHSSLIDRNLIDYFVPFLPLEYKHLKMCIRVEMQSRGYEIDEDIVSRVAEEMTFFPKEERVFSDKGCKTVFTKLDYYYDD
Sequence of Streptavidin (Streptomyces avidinii) (P22629 whole entry, looked up): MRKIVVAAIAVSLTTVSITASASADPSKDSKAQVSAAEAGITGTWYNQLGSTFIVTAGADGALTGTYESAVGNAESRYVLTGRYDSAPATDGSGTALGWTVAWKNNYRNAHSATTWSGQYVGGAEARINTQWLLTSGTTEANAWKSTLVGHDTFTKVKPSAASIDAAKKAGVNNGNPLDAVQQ

Structure (SMILES) | composite z-score [1] | z-score [2] | z-score [3] | z-score [4] | z-score [5] | composite z-score [6] | composite z-score [7] | composite z-score [8] | composite z-score [9] | composite z-score [10]
[N-]=[N+]=Nc1ccccc1[C@H]1OC(c2ccc(OCCCO)cc2)=N[C@@]1(CCS(=O)(=O)c1ccccc1)C(=O)O | 0.296 | -1.06 (inactive) | 0.713 (inactive) | 1.29 (inactive) | -0.197 (inactive) | 0.433 | 0.0516 | -0.363 | 1.13 | -0.721
COCCOC(=O)N1C(=O)[C@@]2(c3ccccc31)[C@H](C(=O)Nc1nc3ccccc3s1)[C@H]1C(=O)O[C@H](c3ccccc3)[C@H](c3ccccc3)N1[C@@H]2c1ccc(OCCO)cc1 | 0.931 | -2.34 (inactive) | -0.706 (inactive) | -0.878 (inactive) | -0.523 (inactive) | 0.82 | 0.038 | 0.488 | 1.25 | 1.12
C=CC[C@]1(C(=O)N2CCOCC2)N=C(c2ccc(OCCCO)cc2)O[C@H]1c1ccccc1 | 0.514 | -2.02 (inactive) | -0.248 (inactive) | 1.34 (inactive) | -0.302 (inactive) | 0.954 | 0.0561 | -0.267 | 0.96 | -0.509
O=C1C2C=CC(C(O)c3ccc(-c4ccccc4)s3)N(n3cnnc3)C2C(=O)N1Cc1ccccc1 (stereo not given) | -0.18 | -0.291 (inactive) | -0.669 (inactive) | 0.481 (inactive) | 0.288 (inactive) | -0.116 | -0.0087 | -0.412 | -0.468 | -0.683
CC(=O)NCCCC[C@@H]1NC(=O)[C@@H]2C[C@H](C(=O)NCCCCCCNC(=O)CS)[C@H](c3ccc(O)cc3)N2C1=O | -0.126 | 0.448 (inactive) | -0.388 (inactive) | -0.268 (inactive) | -0.277 (inactive) | 0.453 | -0.0944 | 0.957 | 0.936 | 0.377
C=CC[C@@H](OC(=O)Nc1ccc(OC)cc1)c1ccc(O)c2ccccc12 | 0.42 | -4.89 (inactive) | -1.39 (inactive) | 1.01 (inactive) | 4.3 (inactive) | 0.737 | 0.241 | 1.31 | 0.625 | 2.03
O=C1OCCC=C[C@H]2OC34C=CCN(c5ccc6ccccc6c5)C(=O)[C@H]3N(CCCCCO)C(=O)[C@@H]4C12 (stereo not given in full) | -0.288 | 0.0855 (inactive) | -1.17 (inactive) | 0.0645 (inactive) | -0.206 (inactive) | 0.136 | -0.0471 | 0.592 | 1.8 | 0.157
